Test results reported in PubChem BioAssay (NCI).
Compounds without any hit were thinned out: in the full panel of roughly 79,000, 15% have a hit. Activity calls are given as the source filed them. Rule as the data show it: active = growth inhibition above about 70%; inactive = the rest.

Test: NCI Yeast Anticancer Drug Screen. Data for the CLN2oe strain (AID 163);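 also: 0% = growth of vehicle-only control cultures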
Conditions: S. cerevisiae CLN2oe strain, at 3.7 µM, stronger effect = higher value
In short: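 Cells of an engineered yeast line with disturbed cell-cycle regulation are treated with compound. Inhibition of growth is then calculated relative to the vehicle-treated reference.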

SMILES | growth inhibition
CC(C)C(=O)CC(Sc1ccc(N)cc1)c1ccccc1 (centres undefined) | -13% (inactive)
CC(C)OP(=O)(OC(C)C)/C(Cl)=N/Nc1ccc([N+](=O)[O-])cc1 | 20% (inactive)
O=[N+]([O-])c1cc(Cl)ccc1S(=O)(=O)c1ccc(Cl)cc1[N+](=O)[O-] | -4% (inactive)
CCCCCCNCCCNc1c2cc(OC)ccc2nc2cccc([N+](=O)[O-])c12 | -13% (inactive)
N#CCC(=O)N/N=C(\c1ccccc1)C(c1ccccc1)C1(O)C(=O)Nc2c(Cl)ccc(Cl)c21 (centres undefined) | -2% (inactive)
CN(C)CCNCCCNc1c2ccccc2nc2cccc([N+](=O)[O-])c12 | -4% (inactive)
CCC[CH2][Ge]([CH2]CCC)([CH2]CCC)[O]C(=O)C(O)c1ccccc1 (centres undefined) | 5% (inactive)
COc1ccc(-c2cc(-c3cc(C)cc(Cl)c3O)nc3[nH]c(=S)[nH]c(=S)c23)cc1 | -2% (inactive)
O=[N+]([O-])c1ccc(/C=C\c2ccc3c(c2)OCO3)c([N+](=O)[O-])c1 | -3% (inactive)
O=C1c2ccccc2N2OC3(N4CCCC4)CCCCC3C12c1ccccc1 (centres undefined) | -12% (inactive)
Cc1oc2ccccc2c(=O)c1Cn1nnc2ccccc21 | 0% (inactive)
CC1(C)OC(=O)C(=Cc2ccc([N+](=O)[O-])s2)C(=O)O1 | 26% (inactive)
CCN(CC)CCCNc1ccc([N+](=O)[O-])c2nc3ccc(OC)cc3c(NCCCN(CC)CC)c12 | -9% (inactive)
COc1cccc(/C=C2\S/C(=N/Nc3nc(-c4ccc([N+](=O)[O-])cc4)cs3)NC2=O)c1O | 25% (inactive)
